Data as given in PubChem BioAssay (NCATS).
Results filed as inconclusive are left out. Activity calls are given as the source filed them. Unless noted, calls follow the shape of the dose curve; as a rule, active = well fitted curve in either direction with a large enough effect (not every such curve was filed as active); inconclusive = small, poorly fitted or top-dose-only effect, or another doubt; inactive = flat fitted curve, though single readings scatter.

Columns and labels:
[1] = target: Lysosomal acid glucosylceramidase (Homo sapiens) (UniProt P04062); assay: Glucocerebrosidase-p2 (AID 348; in the data active = potency below about 10 µM; also: potency is read from the fitted curve at half-maximal effect); settings: purified GBA, blue fluorogenic substrate, 40 min
Summary of the method: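 Normal human glucocerebrosidase (0.2 nM) with blue fluorogenic substrate (80 uM final) in citrate/phosphate pH 5.9 with 10mM sodium taurocholate, 0.01% tween-20; 40 min RT, NaOH/glycine stop; fluorescence Ex 365/Em 440; AC50 from a titration from 0.6 nM upwards.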

[2] = AP1 Signaling Pathway (AID 357); settings: ME-180 AP-1-bla reporter, EGF-induced, beta-lactamase ratio, 5 h; at 7.69 µM (top of the series) unless noted;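 also: ME-180 reporter cells stimulated with EGF at its EC50 level; % is scaled to controls: 0 for no effect and ±100 for the full control effect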
Summary of the method: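 In this screen, ME-180 cells in Opti-MEM with 0.5% dialyzed FBS received EC50 EGF and compound titrations for 5 h. AP-1 reporter beta-lactamase was detected via CCF4 ratio, giving AC50 for positive and negative modulators.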

[3] = NFAT Signaling Pathway (AID 444); settings: Jurkat NFAT-bla M1, carbachol, beta-lactamase ratio, 5 h; at 7.69 µM (top of the series) unless noted;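 also: carbachol stimulus at about its EC50 of 1 µM final; % is scaled to controls: 0 for no effect and ±100 for the full control effect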
Summary of the method: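 Jurkat cells carrying an NFAT-driven β-lactamase reporter and co-transfected muscarinic M1 receptor were treated with compound plus carbachol (1 uM final, an EC50 level) for 5 h at 37 °C. CCF4 loading followed for 1 h at RT; 460/530 nm ratio gave %activity.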

[4] = Stat Signaling Pathway (AID 446); settings: ME-180 (cervical carcinoma) SIE beta-lactamase reporter, IL-6 stimulated, 5 h; at 7.69 µM (top of the series) unless noted;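 also: ME-180 cervical cancer cells given 40 pM IL-6 alongside compound; SIE-controlled beta-lactamase reporter measured as 460/530 nm FRET emission ratio; % is scaled to controls: 0 for no effect and ±100 for the full control effect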
Summary of the method: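 Overnight-plated ME-180 cells bearing a STAT Inducible Element beta-lactamase reporter; 5 h co-exposure to compound and 40 pM IL-6; values normalized to 300 pM IL-6 and 125 nM JAK inhibitor controls.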

[5] = target: Glucocorticoid receptor (Homo sapiens) (UniProt P04150); assay: GR-GFP Redistribution (AID 450;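 active = compounds whose dose series gives a full or clear partial fitted curve of increased nuclear translocation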; also: potency is read from the fitted curve at half-maximal effect); settings: U2OS GR-GFP nuclear translocation, laser cytometry, 2 h
[6] = target: Glucocorticoid receptor (Homo sapiens) (UniProt P04150); assay: GR-EFC Redistribution (AID 451; calls by dose curve; also: potency is read from the fitted curve at half-maximal effect); settings: CHO-K1 GR-EFC translocation, beta-gal luminescence, 2 h
Summary of the method: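 CHO-K1 cells stably expressing nuclear-localized β-gal enzyme acceptor and GR fused C-terminally to the enzyme donor fragment; ligand-driven nuclear translocation restores β-gal by complementation. Compounds titrated up to 46 uM final, 2 h at 37 °C; luminescence read.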

[7] = target: Mitogen-activated protein kinase 10 (Mus musculus) (UniProt Q61831); assay: JNK3 AlphaScreen Assay (AID 530); settings: JNK3 lysate, c-Jun phosphorylation; series mostly up to 11.4 µM;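 also: kinase came from lysate of stimulated human HepG2 cells; signal reports phosphorylation of biotinylated GST-cJun 1-79 at Ser73 with 10 µM ATP; % is scaled to controls: 0 for no effect and ±100 for the full control effect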
Summary of the method: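 Biotinylated GST-cJun(1-79) served as substrate for JNK3 in HepG2 lysates stimulated with IL-1beta and TNF-alpha. ATP was 10 uM final, pH 7.6. Ser73 phosphorylation was quantified by AlphaScreen (680 nm excitation).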

[8] = target: 3',5'-cyclic-AMP phosphodiesterase 4B (Homo sapiens) (UniProt Q07343); assay: qHTS Assay for Inhibitors of PDE-IV (AID 607; active = well fitted activation curve with a large enough effect in the main read-out, with a control signal flat, not every such curve was filed as active; also: % of control where 0% means no effect); settings: HEK293 ACTOne CNG channel cells, membrane potential fluorescence; series mostly up to 22.9 µM
Summary of the method: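 Live HEK293 cells with a modified cyclic nucleotide-gated (CNG) channel report intracellular cAMP via membrane-potential dye fluorescence (ex 535/em 590 nm). Endogenous PDE-IV was targeted. Compounds were tested at up to 22.9 uM final; RO 20-1724 100 uM served as control.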

Chain of Lysosomal acid glucosylceramidase (Homo sapiens) (P04062 whole entry, looked up): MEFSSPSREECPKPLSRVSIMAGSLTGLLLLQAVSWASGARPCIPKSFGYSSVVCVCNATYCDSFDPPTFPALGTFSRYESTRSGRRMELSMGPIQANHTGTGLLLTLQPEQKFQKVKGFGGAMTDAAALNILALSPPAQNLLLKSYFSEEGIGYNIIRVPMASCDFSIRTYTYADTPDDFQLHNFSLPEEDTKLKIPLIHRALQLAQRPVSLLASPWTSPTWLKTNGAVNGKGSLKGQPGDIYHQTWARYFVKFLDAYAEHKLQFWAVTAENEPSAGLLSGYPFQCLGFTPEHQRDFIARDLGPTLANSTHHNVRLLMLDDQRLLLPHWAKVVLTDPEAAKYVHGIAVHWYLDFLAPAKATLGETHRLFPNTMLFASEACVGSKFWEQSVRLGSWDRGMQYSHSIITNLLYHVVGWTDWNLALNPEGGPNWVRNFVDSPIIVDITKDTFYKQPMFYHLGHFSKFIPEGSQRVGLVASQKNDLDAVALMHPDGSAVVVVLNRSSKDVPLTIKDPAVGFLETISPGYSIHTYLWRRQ
Chain of Glucocorticoid receptor (Homo sapiens) (P04150 whole entry, looked up, the tested form may be a part): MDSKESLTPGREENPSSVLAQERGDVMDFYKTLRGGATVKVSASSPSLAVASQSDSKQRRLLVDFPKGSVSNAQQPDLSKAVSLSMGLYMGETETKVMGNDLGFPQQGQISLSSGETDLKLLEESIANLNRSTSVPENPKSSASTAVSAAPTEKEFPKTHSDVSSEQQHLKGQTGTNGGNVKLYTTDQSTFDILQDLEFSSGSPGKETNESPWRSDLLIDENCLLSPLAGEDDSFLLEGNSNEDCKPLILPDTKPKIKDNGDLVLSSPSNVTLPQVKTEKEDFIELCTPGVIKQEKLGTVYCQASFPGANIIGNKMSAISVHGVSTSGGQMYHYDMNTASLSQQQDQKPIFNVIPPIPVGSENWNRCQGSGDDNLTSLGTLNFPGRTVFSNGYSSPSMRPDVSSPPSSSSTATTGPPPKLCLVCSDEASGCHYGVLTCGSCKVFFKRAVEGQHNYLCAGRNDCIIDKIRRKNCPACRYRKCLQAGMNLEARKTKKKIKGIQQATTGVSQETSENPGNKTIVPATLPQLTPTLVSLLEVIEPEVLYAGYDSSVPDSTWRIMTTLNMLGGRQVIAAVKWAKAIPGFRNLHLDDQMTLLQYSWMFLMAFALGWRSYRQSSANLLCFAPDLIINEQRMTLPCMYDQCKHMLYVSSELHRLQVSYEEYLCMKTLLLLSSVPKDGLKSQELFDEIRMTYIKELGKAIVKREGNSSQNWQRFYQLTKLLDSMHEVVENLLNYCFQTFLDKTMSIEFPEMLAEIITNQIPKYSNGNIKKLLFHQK
Chain of 3',5'-cyclic-AMP phosphodiesterase 4B (Homo sapiens) (Q07343 whole entry, looked up): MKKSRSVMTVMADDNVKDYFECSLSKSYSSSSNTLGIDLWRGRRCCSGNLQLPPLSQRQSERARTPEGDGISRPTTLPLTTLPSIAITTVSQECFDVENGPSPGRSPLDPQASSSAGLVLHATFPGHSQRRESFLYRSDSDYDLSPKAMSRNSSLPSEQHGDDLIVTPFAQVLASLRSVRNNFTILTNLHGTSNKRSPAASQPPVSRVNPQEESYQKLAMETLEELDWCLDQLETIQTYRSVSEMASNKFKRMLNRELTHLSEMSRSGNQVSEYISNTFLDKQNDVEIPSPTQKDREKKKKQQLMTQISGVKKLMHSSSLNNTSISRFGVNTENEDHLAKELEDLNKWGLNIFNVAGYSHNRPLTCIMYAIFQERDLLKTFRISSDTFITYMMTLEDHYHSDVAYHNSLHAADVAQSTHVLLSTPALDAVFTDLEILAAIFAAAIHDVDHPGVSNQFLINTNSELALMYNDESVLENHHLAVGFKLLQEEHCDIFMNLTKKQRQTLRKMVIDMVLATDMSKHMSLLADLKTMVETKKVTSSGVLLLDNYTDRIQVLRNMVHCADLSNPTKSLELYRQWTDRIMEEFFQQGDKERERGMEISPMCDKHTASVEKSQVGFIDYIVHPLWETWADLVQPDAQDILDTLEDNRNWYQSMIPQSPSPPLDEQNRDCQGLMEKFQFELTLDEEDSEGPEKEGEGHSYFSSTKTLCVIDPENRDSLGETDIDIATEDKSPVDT

C[C@@H](SCc1ccccc1)C(=O)O
inactive: Potency [1] > 11.4 µM | activity change, negative = inhibition [2] -4.75% | activity change, negative = inhibition [3] 12.1% | activity, negative = inhibition [4] -3.81% | Potency [5] > 46 µM | Potency [6] > 9.22 µM | Potency [7] | Potency [8]

O=c1ccc(-c2ccccc2)n[nH]1
inactive: Potency [1] > 11.4 µM | activity change, negative = inhibition [2] 1.12% | activity change, negative = inhibition [3] -2.18% | activity, negative = inhibition [4] -3.27% | Potency [5] > 46 µM | Potency [6] > 9.22 µM | Potency [7] | Potency [8]

CC(C)C[C@H](N)C(=O)O
inactive: Potency [1] > 11.4 µM | activity change, negative = inhibition [2] 10.7% | activity change, negative = inhibition [3] 1.77% | activity, negative = inhibition [4] 5.12% | Potency [5] > 46 µM | Potency [6] > 9.22 µM | Potency [7] | Potency [8]

Cc1ccn2c(CCc3nnc4cc(C)ccn34)nnc2c1
inactive: Potency [1] > 11.4 µM | activity change, negative = inhibition [2] 2.24% | activity change, negative = inhibition [3] 11% | activity, negative = inhibition [4] -6.72% | Potency [5] > 46 µM | Potency [6] > 9.22 µM | Potency [7] | Potency [8]

COC(=O)c1cc(-c2ccc3ccccc3c2)[nH]c(=O)c1C#N
inactive: Potency [1] > 11.4 µM | activity change, negative = inhibition [2] -3.94% | activity change, negative = inhibition [3] 1.77% | activity, negative = inhibition [4] -1.42% | Potency [5] > 46 µM | Potency [6] > 9.22 µM | Potency [7] | Potency [8]

Cc1cc2ncn(CC(=O)O)c2cc1C
inactive: Potency [1] > 11.4 µM | activity change, negative = inhibition [2] -4.54% | activity change, negative = inhibition [3] 1.45% | activity, negative = inhibition [4] 8.76% | Potency [5] > 46 µM | Potency [6] > 9.22 µM | Potency [7] | Potency [8]

Cc1nc2ccccc2nc1N1CCCC1
inactive: Potency [1] > 11.4 µM | activity change, negative = inhibition [2] 2.88% | activity change, negative = inhibition [3] 0.00129% | activity, negative = inhibition [4] 3.44% | Potency [5] > 46 µM | Potency [6] > 9.22 µM | Potency [7] | Potency [8]

O=C(c1nc2ccc([N+](=O)[O-])cc2[nH]c1=O)[C@@H](O)c1ccc2c(c1)OCO2
inactive: Potency [1] > 11.4 µM | activity change, negative = inhibition [2] -1.57% | activity change, negative = inhibition [3] 2.9% | activity, negative = inhibition [4] 12.9% | Potency [5] > 46 µM | Potency [6] > 9.22 µM | Potency [7] | Potency [8]

COc1cc(CN2CCCCC2)cc2cc(C(=O)O)c(=O)oc12
inactive: Potency [1] > 11.4 µM | activity change, negative = inhibition [2] 17.3% | activity change, negative = inhibition [3] 15.7% | activity, negative = inhibition [4] -2.43% | Potency [5] > 46 µM | Potency [6] > 9.22 µM | Potency [7] | Potency [8]

Cc1nc([N+](=O)[O-])cn1-c1nc2ccccn2c1[N+](=O)[O-]
inactive: Potency [1] > 11.4 µM | activity change, negative = inhibition [2] 2.55% | activity change, negative = inhibition [3] -3.74% | activity, negative = inhibition [4] 4.02% | Potency [5] > 46 µM | Potency [6] > 9.22 µM | Potency [7] | Potency [8]

Cc1ccc(CN2CCN(Cc3ccc(C)o3)[C@@H](C)C2)o1
inactive: Potency [1] > 11.4 µM | activity change, negative = inhibition [2] -2.23% | activity change, negative = inhibition [3] -7.45% | activity, negative = inhibition [4] 1.61% | Potency [5] > 46 µM | Potency [6] > 9.22 µM | Potency [7] | Potency [8]

CN1CCN(CC(=O)Nc2cccc3ccccc23)CC1
inactive: Potency [1] > 11.4 µM | activity change, negative = inhibition [2] -2.71% | activity change, negative = inhibition [3] 5.99% | activity, negative = inhibition [4] 15.2% | Potency [5] > 46 µM | Potency [6] > 9.22 µM | Potency [7] | Potency [8]

CN(/N=C\c1ccccc1O)c1ccc2ccccc2n1
inactive: Potency [1] > 11.4 µM | activity change, negative = inhibition [2] -2.44% | activity change, negative = inhibition [3] -9.81% | activity, negative = inhibition [4] 1.98% | Potency [5] > 46 µM | Potency [6] > 9.22 µM | Potency [7] | Potency [8]

C[C@H](CCC(=O)O)[C@H]1CC[C@@H]2[C@@H]3CC[C@H]4C[C@@H](O)CC[C@@]4(C)[C@@H]3C[C@H](O)[C@@]21C
inactive: Potency [1] > 11.4 µM | activity change, negative = inhibition [2] 4.11% | activity change, negative = inhibition [3] 27.2% | activity, negative = inhibition [4] 2.1% | Potency [5] > 46 µM | Potency [6] > 9.22 µM | Potency [7] | Potency [8]

CC1(C)CCC(=O)N[C@H]1CC(=O)C[C@H]1NC(=O)CCC1(C)C
inactive: Potency [1] > 11.4 µM | activity change, negative = inhibition [2] -7.26% | activity change, negative = inhibition [3] 13% | activity, negative = inhibition [4] 3.06% | Potency [5] > 46 µM | Potency [6] > 9.22 µM | Potency [7] | Potency [8]

O=C(O)c1cccc(S(=O)(=O)NCCO)c1
inactive: Potency [1] > 11.4 µM | activity change, negative = inhibition [2] 5.38% | activity change, negative = inhibition [3] 3.24% | activity, negative = inhibition [4] -2.13% | Potency [5] > 46 µM | Potency [6] > 9.22 µM | Potency [7] | Potency [8]

O=C(O)c1ccc(NCc2nc3cc4ccccc4cc3[nH]2)cc1
inactive: Potency [1] > 11.4 µM | activity change, negative = inhibition [2] -5.67% | activity change, negative = inhibition [3] 14.2% | activity, negative = inhibition [4] -2.42% | Potency [5] > 46 µM | Potency [6] > 9.22 µM | Potency [7] | Potency [8]
